Bioassay records: PubChem BioAssay, National Center for Advancing Translational Sciences (NCATS)
Shown are actives, neighbours in structure and some others; about 10% of the full set was active somewhere.
CCT chaperon mod = High-Throughput Screening for Modulators of Cytosolic Chaperonin Activity. actives 0.3% (n = 360,000). purified chaperonin ATPase assay, HTRF ADP detection, 30 min. activity change, % (no concentration beside the values), hits read low. AID 651819, 2012; in the data active = activity change below about -30%
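TRiC at 40 or 20 nM final (batch-dependent) in 30 mM Tris pH 7.4, 100 mM KCl, 5 mM MgCl2, 1 mM DTT, with compound at single 76 uM and 10 uM ATP, 30 min at 37 deg C. ADP detected by HTRF Transcreener, 665/615 ratio.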
G9a inh = qHTS Assay for Inhibitors of Histone Lysine Methyltransferase G9a | actives 8.8% (n = 350,000) | AID 504332, 2011 | G9a H3K9 monomethylation, AlphaScreen, 2 h | Potency, µM (top dose mostly 102 µM), actives largely listed as inhibitors; note: nearly all actives have a fitted effect of over 75% in size
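AlphaScreen detection with an anti-monomethyl H3K9 antibody quantified product after a 2 h room-temperature reaction containing 500 nM biotinylated H3K9 peptide, 20 µM SAM and 20 nM enzyme, which had been preincubated 15 min with compound.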
VDR inh = Inhibitors of the vitamin D receptor (VDR): qHTS. Vitamin D3 receptor (Homo sapiens), P11473. VDR-SRC2-3 peptide fluorescence polarization, 2 h. Potency, µM, usual class: inhibitors. actives 0.93% (n = 400,000). AID 504847, 2011
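Inhibition of the VDR/SRC2-3 peptide interaction is quantified by fluorescence polarization. Compounds (23 nl, pintool) incubate with the reagents for 2 hours at ambient room temperature.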
MmCpn inh = Inhibitors of TCP-1 ring complex (TRiC) of Methanococcus maripaludis (MmCpn): qHTS | Chaperonin Mm-Cpn (Methanococcus maripaludis) | purified Mm-Cpn ATPase, ADP Transcreener TR-FRET | Potency, µM (doses to about 76.9 µM), most hits filed as inhibitors | actives 0.031% (n = 330,000) | AID 504842, 2011; note: nearly all actives have a fitted effect of over 80% in size
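Purified archaeal Mm-CPN (25nM final) preincubated 10 min at 37degC with compound, then 10uM ATP for 30 min at 37degC; ADP measured by HTRF Transcreener TR-FRET; buffer 30 mM TRIS pH 7.4, 100mM KCl, 5mM MgCl2, 1mM DTT.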
Sfp inh = qHTS Assay for Inhibitors of Bacillus subtilis Sfp phosphopantetheinyl transferase (PPTase); 4'-phosphopantetheinyl transferase ffp (Bacillus subtilis), Q9F4F7; Biochemical Sfp PPTase activity, qHTS; Potency, µM, most hits filed as inhibitors; actives 3.5% (n = 310,000); AID 1490, 2009;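 note: the enzyme is Sfp with the accession as filed and its product quenches rhodamine fluorescence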
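After 15 min at room temperature with compound, 15 nM Sfp received 5 uM rhodamine-CoA plus 12.5 uM BHQ-2-ybbR (50 mM Hepes pH 7.6, 10 mM MgCl2). Rate came from the fluorescence difference over 30 min, ex 525/em 598 nm.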
PLK1 PBD inh = qHTS for Inhibitors of PLK1-PDB (polo-like kinase 1 - polo-box domain): Primary Screen | Potency, µM, most hits filed as inhibitors | Plk1 PBD binding of FITC phosphopeptide, fluorescence polarization | AID 720504, 2013 | actives 2.8% (n = 360,000); note: series mostly up to about 57 µM; nearly all actives have a fitted effect of over 65% in size
Target sequence (P53350 whole entry, looked up, the tested form may be a part): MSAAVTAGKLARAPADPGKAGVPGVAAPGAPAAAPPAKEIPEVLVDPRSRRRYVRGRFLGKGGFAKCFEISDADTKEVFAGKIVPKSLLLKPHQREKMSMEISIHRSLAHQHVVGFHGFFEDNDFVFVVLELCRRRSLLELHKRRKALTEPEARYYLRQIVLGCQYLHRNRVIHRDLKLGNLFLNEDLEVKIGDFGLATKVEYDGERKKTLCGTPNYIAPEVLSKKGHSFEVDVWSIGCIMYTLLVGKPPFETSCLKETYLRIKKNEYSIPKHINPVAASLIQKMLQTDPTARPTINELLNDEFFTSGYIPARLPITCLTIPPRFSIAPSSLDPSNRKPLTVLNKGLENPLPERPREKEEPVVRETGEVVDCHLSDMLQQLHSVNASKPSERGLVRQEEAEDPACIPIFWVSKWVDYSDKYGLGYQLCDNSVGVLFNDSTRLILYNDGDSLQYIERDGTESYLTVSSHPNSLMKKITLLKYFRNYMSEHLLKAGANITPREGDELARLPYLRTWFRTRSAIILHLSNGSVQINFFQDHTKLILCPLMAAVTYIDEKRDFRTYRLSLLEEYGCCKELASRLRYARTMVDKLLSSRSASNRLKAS
Numbers stand for hits; 0 = inactive; ? = inconclusive; - = no result given; [ ] = dose if it differs, or a comment. Unless noted, calls come from the whole dose curve; as a rule, active = well fitted curve in the direction sought with a large enough effect; inconclusive = small, poorly fitted or top-dose-only effect, or another doubt; inactive = no such curve, though single readings can be large; an effect the other way counts as inactive or inconclusive.

SMILES | CCT chaperon mod | G9a inh | VDR inh | MmCpn inh | Sfp inh | PLK1 PBD inh
O=C(N/N=C/C=C/c1ccc([N+](=O)[O-])cc1)C1COc2ccccc2O1 (configuration not stated) | 0 | 0 | 0 | 0 | 0 | 0
CCOc1ccc(C(=O)N(Cc2cc(OC)c(OC)c(OC)c2)c2ccccn2)cc1 | - | 0 | 0 | - | - | -
COc1ccccc1OCCSc1nc2ccccc2n1CCC(=O)O | 0 | - | 0 | 0 | 0 | 0
Cc1nnc(SCC(=O)c2ccc(Cl)cc2)n(N)c1=O | 0 | ? | 20µM | 0 | ? | 0
O=c1[nH]c2c(s1)C(c1ccccc1)C1C3CCC(C3)C1S2 (configuration not stated) | 0 | 44.7µM | 0 | 0 | 0 | ?
CC1CCN(S(=O)(=O)c2ccc3c(c2)c(=O)c(C(=O)NCc2ccco2)cn3C)CC1 | 0 | 79µM | 0 | 0 | 0 | 0
CNC1CCc2cc(OC)c(OC)c(OC)c2-c2ccc(OC)c(=O)cc21 (configuration not stated) | - | 0[12.7 µM] | 0 | - | 0 | -
c1cc(CN2CCN(C3CCCCCC3)CC2)ccn1 | 0 | 1.8µM | 0 | 0 | ? | 0
CCOc1ccccc1NC(=O)CN(C)S(=O)(=O)c1ccc2nc(C)sc2c1 | - | 0 | 0 | - | - | -
CCOCCc1nnc(NC(=O)C(=O)c2cc(C)n(-c3cccc(C)c3)c2C)s1 | - | 0 | 0 | - | - | -
O=C(CCCCCCC(=O)c1ccccc1)c1ccccc1 | 0 | 0[12.7 µM] | 0 | 0 | 0 | 0
Cn1cccc1Cc1nnc(SCC(=O)NCc2ccccc2)n1-c1ccc(F)cc1 | 0 | 50.1µM | 0 | 0 | 0 | 0
COc1ccccc1C(=O)NC(=S)N1CCCc2ccccc21 | 0 | 10µM | 0 | 0 | 50µM | 0
CN(C)c1ccc(C=c2c3cc(O)ccc3n3c2cc(-c2ccccc2)[n+]3C)cc1 | 0 | - | 0 | - | - | ?
CCn1cc(/C=C(\NC(=O)c2ccc(C)cc2)C(=O)NCCCN2CCOCC2)c2ccccc21 | 0 | 0[12.7 µM] | 0 | 0 | 0 | 0
O=[N+]([O-])c1ccc(Cl)c(S(=O)(=O)Nc2ccc(-c3ccc(N4CCCC4)nn3)cc2)c1 | 0 | 50µM | 0 | 0 | - | 0
CC(/C=C1\SC(=S)N(NS(=O)(=O)c2ccc(C)cc2)C1=O)=C\c1ccccc1 | 0 | 10µM | ? | 0 | 0 | 18.9µM
C[C@@H](C(=O)NCCc1c[nH]c2ccccc12)[C@@H]1C[C@@]1(C)[C@@H](NC(=O)OCc1ccccc1)c1ccccc1 | 0 | 44.7µM | 0 | 0 | 0 | 0
CC(C)c1ccc(/C=C/C2=NNC(=O)CC2)cc1 | 0 | 0 | ? | 0 | 0 | 9.47µM
O=[N+]([O-])c1ccccc1S(=O)(=O)Nc1cccc(-c2ccc(N3CCCC3)nn2)c1 | 0 | 0[2.33 µM] | 0 | 0 | - | 0
Cn1c(N)c(C(=O)CSc2nnc(-c3cccs3)n2C2CC2)c(=O)[nH]c1=O | 0 | 50.1µM | 0 | 0 | - | 0
Cc1cccc(C)c1OCCOCCN1CCN(C)CC1 | 0 | 0 | 0 | 0 | 0 | 0
COc1ccc(Nc2ncc(C(=O)N3CCN(c4ccc(OC)cc4)CC3)c3ccccc23)cc1 | - | 18µM | 0 | - | - | -
Cc1ccccc1NC(=O)c1nc(S(C)(=O)=O)ncc1Cl | 0 | ? | 39.8µM | 0 | 0 | ?
CCC(C)(C)n1nnnc1C(c1cc2ccc(OC)cc2[nH]c1=O)N1CCc2ccccc21 (configuration not stated) | 0 | 13µM | 0 | 0 | 10µM | 0
SMILES | CCT chaperon mod | G9a inh | VDR inh | MmCpn inh | Sfp inh | PLK1 PBD inh
CCOC(=O)CNC(=S)N(Cc1ccccc1)Cc1cccnc1 | -33.8 | 0 | 0 | 0 | 0 | 0
COCCNC(=O)C(OC(=O)CC1Sc2ccccc2NC1=O)c1ccccc1 (configuration not stated) | 0 | 0 | 0 | 0 | 0 | 0
CCOCCCn1c(=N)c(C(N)=S)cc2c(=O)n3cccc(C)c3nc21 | 0 | ? | 79µM | 0 | 0 | ?
Cc1cc2c(=Cc3ccc(N(C)C)cc3)c3ccccc3n2[n+]1C | -45.0 | - | 0 | - | - | 0
CC(C)OC(=O)CSc1nc(-c2ccc(F)cc2)nc2ccc(F)cc12 | 0 | 0 | 0 | 0 | 0 | 0
CN(C)CCCN(C(=O)c1ccc2c(c1)CCCC2)c1nc2ccc(F)cc2s1 | 0 | 45µM | 0 | 0 | 0 | 0
CCC(=O)N1CCc2cc(Br)cc(S(=O)(=O)CCC(=O)NCCc3cccc(C)c3)c21 | - | 0 | 0 | - | - | -
CCc1cc(SC#N)cc(C)c1NC(=O)CCl | 0 | 40µM | 79µM | 0 | 0 | 12µM
